Reference: PubChem BioAssay (EPA / NIEHS)
Results filed as inconclusive are left out. The source made the active and inactive calls. Rule for the calls, unless noted: active = hit-call score of the fitted dose curve at least 0.9, where 1 is the maximum; inactive = score below 0.9.

Assays:
[1] = target: Transcription factor E2F1 (Homo sapiens) (UniProt Q01094); experiment: ATG_E2F_CIS: Attagene CIS-FACTORIAL HepG2 Assay for human E2F Transcription Factor 1 (AID 2282935); details: HepG2 Attagene cis-reporter, E2F reporter RNA transcripts; actives raise or lower the signal
Transcription factor E2F1 (Homo sapiens), sequence (Q01094 whole entry, looked up): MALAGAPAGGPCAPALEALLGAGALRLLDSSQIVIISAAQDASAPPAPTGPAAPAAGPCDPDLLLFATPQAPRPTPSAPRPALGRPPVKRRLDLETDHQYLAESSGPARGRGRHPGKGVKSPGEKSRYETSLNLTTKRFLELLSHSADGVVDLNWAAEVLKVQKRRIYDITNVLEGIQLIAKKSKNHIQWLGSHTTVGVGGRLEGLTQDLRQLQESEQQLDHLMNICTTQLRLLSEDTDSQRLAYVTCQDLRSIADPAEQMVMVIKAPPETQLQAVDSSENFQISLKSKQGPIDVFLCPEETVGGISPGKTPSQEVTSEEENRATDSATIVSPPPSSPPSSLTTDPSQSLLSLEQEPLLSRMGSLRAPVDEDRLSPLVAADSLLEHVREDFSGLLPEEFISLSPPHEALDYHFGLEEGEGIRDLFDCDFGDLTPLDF
Procedure, shortened: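 Liver-derived HepG2 cells expressing transfected promoter-driven reporter units received test chemical for 24 hours. Signal gains or losses were fitted bidirectionally against DMSO.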

[2] = ATG_M_61_CIS: Attagene CIS-FACTORIAL HepG2 Assay for M61 Transcription Factor (Internal Marker) (AID 2282937); details: HepG2 Attagene CIS-FACTORIAL M61 internal marker reporter; actives raise or lower the signal
Procedure, shortened: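 Readout is reporter mRNA by RT-PCR, fluorescent primer extension and capillary electrophoresis, with gain or loss fitted relative to DMSO. Transfected HepG2 cells carrying endogenous-TF-driven cis reporters were exposed to chemicals for 24 hours.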

[3] = ATG_GRE_CIS: Attagene CIS-FACTORIAL HepG2 Assay for human Glucocorticoid Response Elements (GRE) (AID 2282947); details: HepG2 GRE cis-reporter, Attagene multiplex mRNA; actives raise or lower the signal
Procedure, shortened: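 Fluorescence intensity of reporter-specific cDNA fragments, separated by capillary electrophoresis, provides the signal. Constructs carry cis-regulating promoters in transiently transfected HepG2 liver cells; 24 h incubation; fitting is bidirectional against DMSO.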

[4] = ATG_ISRE_CIS: Attagene CIS-FACTORIAL HepG2 Assay for human Interferon Regulatory Factor 1 (IRF1) binding to an Interferon-Stimulated Response Element (ISRE) (AID 2282948); details: HepG2 ISRE cis-reporter (Attagene), mRNA transcription readout; actives raise or lower the signal
Procedure, shortened: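 Endogenous transcription factor activity read as reporter transcript abundance via RT-PCR and capillary electrophoresis. HepG2 cells transiently transfected, 24 h chemical exposure. Gain or loss fitted against DMSO baseline.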

[5] = target: Hepatocyte nuclear factor 6 (Homo sapiens) (UniProt Q9UBC0); experiment: ATG_HNF6_CIS: Attagene CIS-FACTORIAL HepG2 Assay for human Hepatocyte Nuclear Factor 6 (HNF6) (AID 2282952); details: HepG2 Attagene cis-factorial HNF6 reporter transcription; actives raise or lower the signal
Hepatocyte nuclear factor 6 (Homo sapiens), sequence (Q9UBC0 whole entry, looked up, the tested form may be a part): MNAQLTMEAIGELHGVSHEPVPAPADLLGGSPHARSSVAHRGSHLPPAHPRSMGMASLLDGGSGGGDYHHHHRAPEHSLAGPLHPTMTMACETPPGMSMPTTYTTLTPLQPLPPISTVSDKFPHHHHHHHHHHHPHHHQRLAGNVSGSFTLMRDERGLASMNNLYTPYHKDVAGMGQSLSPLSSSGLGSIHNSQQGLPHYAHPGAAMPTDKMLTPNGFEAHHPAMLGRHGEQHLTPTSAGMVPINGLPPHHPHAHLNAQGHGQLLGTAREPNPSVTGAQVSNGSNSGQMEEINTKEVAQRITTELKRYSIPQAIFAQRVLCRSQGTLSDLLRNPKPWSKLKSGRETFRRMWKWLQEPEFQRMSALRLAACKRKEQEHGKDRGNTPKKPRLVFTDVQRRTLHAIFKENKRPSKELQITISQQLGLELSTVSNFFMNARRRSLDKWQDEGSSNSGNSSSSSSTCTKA
Procedure, shortened: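 Readout: fluorescent reporter-transcript fragments resolved by capillary electrophoresis after RT-PCR, reflecting endogenous factor activity in transfected HepG2. Exposure 24 h. Gain or loss of signal fitted bidirectionally against DMSO.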

[6] = target: Heat shock factor protein 1 (Homo sapiens) (UniProt Q00613); experiment: ATG_HSE_CIS: Attagene CIS-FACTORIAL HepG2 Assay for human Heat Shock Transcription Factor 1 (HSE) (AID 2282953); details: HepG2 HSE cis-reporter, Attagene RNA transcription; actives raise or lower the signal
Heat shock factor protein 1 (Homo sapiens), sequence (Q00613 whole entry, looked up, the tested form may be a part): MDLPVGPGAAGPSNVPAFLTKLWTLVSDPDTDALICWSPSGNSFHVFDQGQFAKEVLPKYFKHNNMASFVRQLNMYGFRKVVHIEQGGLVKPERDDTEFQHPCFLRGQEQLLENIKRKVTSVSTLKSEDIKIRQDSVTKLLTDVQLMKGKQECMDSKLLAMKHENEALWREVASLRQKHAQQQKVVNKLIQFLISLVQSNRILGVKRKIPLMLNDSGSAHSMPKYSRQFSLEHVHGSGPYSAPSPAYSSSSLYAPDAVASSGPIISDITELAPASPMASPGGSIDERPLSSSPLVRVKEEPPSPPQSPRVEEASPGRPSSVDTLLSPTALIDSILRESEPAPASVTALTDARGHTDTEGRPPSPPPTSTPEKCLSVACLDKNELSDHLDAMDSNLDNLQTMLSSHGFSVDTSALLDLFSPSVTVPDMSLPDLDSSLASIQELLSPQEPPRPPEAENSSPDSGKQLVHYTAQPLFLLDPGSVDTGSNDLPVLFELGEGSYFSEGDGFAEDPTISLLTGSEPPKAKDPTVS
Procedure, shortened: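 Endogenous transcription factor activity captured via cis-promoter reporter units transfected into HepG2; treatment lasted 24 h. Fluorescence intensity of reporter fragments analysed with bidirectional curve fitting, DMSO baseline.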

[7] = ATG_MRE_CIS: Attagene CIS-FACTORIAL HepG2 Assay for human Metal Responsive Element (MRE) (AID 2282954); details: HepG2 MRE cis-reporter transcription, Attagene multiplex; actives raise or lower the signal
Procedure, shortened: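 Measured here is mRNA induction from an MRE cis-element reporter in HepG2 after 24 h, quantified by fluorescence of labelled RT-PCR products on capillary electrophoresis; gain- and loss-of-signal fits use DMSO as baseline.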

[8] = ATG_RORE_CIS: Attagene CIS-FACTORIAL HepG2 Assay for human RAR-related Orphan Receptor Element (RORE) (AID 2282959); details: HepG2 Attagene cis-factorial RORE reporter, mRNA; actives raise or lower the signal
Procedure, shortened: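 RORE reporter transcripts reflecting endogenous factor activity were read after 24 h compound exposure of transfected HepG2 cells, using reverse transcription, PCR, fluorescent labelling and capillary electrophoresis sizing. Gain or loss fitted against DMSO.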

[9] = ATG_TA_CIS: Attagene CIS-FACTORIAL HepG2 Assay for human TA Basal Promoter (AID 2282964); details: HepG2 Attagene CIS-factorial TA basal promoter reporter; actives raise or lower the signal
Procedure, shortened: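 Fluorescence from labelled RT-PCR reporter fragments, separated by capillary electrophoresis, gives the signal. Cells: HepG2 transiently carrying multiple reporter units, 24 h chemical dosing. Gain or loss relative to DMSO.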

[10] = ATG_TAL_CIS: Attagene CIS-FACTORIAL HepG2 Assay for human TAL Basal Promoter (AID 2282966); details: HepG2 Attagene cis-factorial TAL promoter reporter; actives raise or lower the signal;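 note: background control endpoint measuring basal TAL promoter reporter mRNA not a specific factor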
Procedure, shortened: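 HepG2, transient MRTU transfection, 24 h compound exposure; RNA → oligo(dT) RT → PCR → 6-FAM primer extension → HpaI digest → CE fluorescence. Bidirectional curve fit vs DMSO. Background-control readout.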

[11] = ATG_VDRE_CIS: Attagene CIS-FACTORIAL HepG2 Assay for human Vitamin D Receptor Element (VDRE) (AID 2282968); details: HepG2 VDRE cis-reporter transcription, actives raise or lower the signal
Procedure, shortened: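 Compounds were applied for 24 h to HepG2 cells transfected with promoter-regulated reporter units. Total RNA was reverse-transcribed, and reporter amplicons were fluorescently labelled and sized by capillary electrophoresis.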

[12] = target: X-box-binding protein 1 (Homo sapiens) (UniProt P17861); experiment: ATG_Xbp1_CIS: Attagene CIS-FACTORIAL HepG2 Assay for human X-box Binding Protein 1 (XBP1) (AID 2282972); details: HepG2 XBP1 cis-element reporter, Attagene multiplex; actives raise or lower the signal
X-box-binding protein 1 (Homo sapiens), sequence (P17861 whole entry, looked up): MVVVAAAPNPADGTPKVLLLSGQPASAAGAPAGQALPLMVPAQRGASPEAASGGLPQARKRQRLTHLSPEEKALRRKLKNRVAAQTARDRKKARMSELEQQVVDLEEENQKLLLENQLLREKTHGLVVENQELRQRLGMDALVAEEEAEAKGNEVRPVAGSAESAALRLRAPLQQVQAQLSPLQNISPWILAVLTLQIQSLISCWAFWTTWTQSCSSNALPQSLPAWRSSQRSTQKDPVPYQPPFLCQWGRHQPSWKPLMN
Procedure, shortened: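 Reporter transcripts were quantified by RT-PCR with fluorescent primer extension and capillary electrophoresis after 24 h chemical exposure. Cells: transiently transfected HepG2 carrying cis-regulated reporter constructs; data fitted bidirectionally relative to DMSO.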

[13] = target: Hepatocyte nuclear factor 4-alpha (Homo sapiens) (UniProt P41235); experiment: ATG_HNF4a_TRANS: Attagene TRANS-FACTORIAL HepG2 Assay for human Hepatocyte Nuclear Factor 4 alpha (HNF4a) (AID 2282982; active = hit-call score of the fitted dose curve at least 0.9, where 1 is the maximum); details: HepG2 HNF4a transactivation reporter, mRNA readout
Hepatocyte nuclear factor 4-alpha (Homo sapiens), sequence (P41235 whole entry, looked up, the tested form may be a part): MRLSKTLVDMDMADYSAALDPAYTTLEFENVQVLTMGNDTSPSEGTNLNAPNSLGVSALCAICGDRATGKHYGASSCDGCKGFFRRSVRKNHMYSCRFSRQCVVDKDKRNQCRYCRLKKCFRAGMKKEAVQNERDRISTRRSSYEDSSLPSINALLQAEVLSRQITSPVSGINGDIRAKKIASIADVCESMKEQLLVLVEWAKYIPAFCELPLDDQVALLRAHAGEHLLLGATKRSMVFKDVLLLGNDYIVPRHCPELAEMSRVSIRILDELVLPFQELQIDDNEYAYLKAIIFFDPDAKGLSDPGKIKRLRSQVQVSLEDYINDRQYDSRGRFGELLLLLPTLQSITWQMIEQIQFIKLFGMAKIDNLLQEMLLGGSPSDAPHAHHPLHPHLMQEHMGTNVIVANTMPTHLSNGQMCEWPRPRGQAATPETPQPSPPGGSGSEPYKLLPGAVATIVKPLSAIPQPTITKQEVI
Procedure, shortened: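 Endpoint reflects transcriptional activation of a GAL4-UAS reporter by an HNF4a-GAL4 chimera in transfected HepG2 cells, 24 h post-dosing. Fluorescence from RT-PCR products separated by capillary electrophoresis; DMSO baseline.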

[14] = target: Nuclear respiratory factor 1 (Homo sapiens) (UniProt Q16656); experiment: ATG_NRF1_CIS: Attagene CIS-FACTORIAL HepG2 Assay for human Nuclear Respiratory Factor 1 (NRF1) Orphan Gene (AID 2282987); details: HepG2 NRF1 cis-element reporter, Attagene multiplex; actives raise or lower the signal
Nuclear respiratory factor 1 (Homo sapiens), sequence (Q16656 whole entry, looked up): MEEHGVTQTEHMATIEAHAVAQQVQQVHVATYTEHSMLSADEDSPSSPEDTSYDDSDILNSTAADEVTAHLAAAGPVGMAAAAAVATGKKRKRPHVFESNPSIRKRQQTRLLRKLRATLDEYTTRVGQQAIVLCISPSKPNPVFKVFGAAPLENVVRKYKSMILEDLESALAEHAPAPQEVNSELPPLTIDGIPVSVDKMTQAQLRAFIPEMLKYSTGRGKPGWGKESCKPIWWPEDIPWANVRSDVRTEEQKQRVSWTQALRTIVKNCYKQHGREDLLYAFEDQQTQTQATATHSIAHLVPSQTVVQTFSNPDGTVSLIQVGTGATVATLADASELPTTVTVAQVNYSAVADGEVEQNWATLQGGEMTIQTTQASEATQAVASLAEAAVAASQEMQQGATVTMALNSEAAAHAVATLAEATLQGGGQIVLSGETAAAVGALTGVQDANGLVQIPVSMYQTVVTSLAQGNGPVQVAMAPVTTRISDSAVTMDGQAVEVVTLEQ
Procedure, shortened: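 Endogenous NRF1-driven reporter transcription in transfected HepG2 cells after 24 h treatment. Readout: RT-PCR products, 6-FAM labelled and resolved by capillary electrophoresis; changes fitted both directions relative to DMSO.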

[15] = ATG_NFI_CIS: Attagene CIS-FACTORIAL HepG2 Assay for human Nuclear Factor I (NFI) (AID 2282989); details: HepG2 cis-regulatory reporter, NFI response element transcription; actives raise or lower the signal
Procedure, shortened: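 Cells: human liver HepG2, transiently transfected with promoter-regulated reporter transcription units. Exposure 24 h. Detection: fluorescent RT-PCR products separated by capillary electrophoresis, normalised to DMSO negative control.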

[16] = target: Myc proto-oncogene protein (Homo sapiens) (UniProt P01106); experiment: ATG_Myc_CIS: Attagene CIS-FACTORIAL HepG2 Assay for human Myelocytomatosis (Myc) Proto-Oncogene Transcription Factor (AID 2282990); details: HepG2, Attagene cis-reporter transcription factor activity; actives raise or lower the signal
Myc proto-oncogene protein (Homo sapiens), sequence (P01106 whole entry, looked up): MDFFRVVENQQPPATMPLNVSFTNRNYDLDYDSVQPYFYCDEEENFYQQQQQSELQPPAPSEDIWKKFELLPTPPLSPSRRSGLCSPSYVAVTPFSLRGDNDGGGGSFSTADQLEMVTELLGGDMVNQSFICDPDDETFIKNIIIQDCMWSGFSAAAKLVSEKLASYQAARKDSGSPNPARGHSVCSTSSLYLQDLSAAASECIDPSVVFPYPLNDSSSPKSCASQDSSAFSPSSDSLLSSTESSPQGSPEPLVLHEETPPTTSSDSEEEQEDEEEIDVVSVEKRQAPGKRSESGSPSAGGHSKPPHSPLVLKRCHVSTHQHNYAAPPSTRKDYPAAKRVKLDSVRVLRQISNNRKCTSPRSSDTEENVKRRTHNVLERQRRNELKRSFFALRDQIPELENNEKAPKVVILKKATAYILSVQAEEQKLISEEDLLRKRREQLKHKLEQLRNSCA
Procedure, shortened: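 Transiently transfected HepG2 cells bearing cis-promoter reporter units for endogenous transcription factors; 24 h exposure. Reporter mRNA measured by RT-PCR, 6-FAM primer extension, HpaI cut and capillary electrophoresis; bidirectional fit relative to DMSO.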

[17] = ATG_NF_kB_CIS: Attagene CIS-FACTORIAL HepG2 Assay for human Nuclear Factor Kappa B (NF-kB) (AID 2282991); details: HepG2 Attagene cis-factorial NF-kB reporter mRNA; actives raise or lower the signal
Procedure, shortened: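 Readout is reporter transcript level, gain or loss versus DMSO, measured 24 h post-dose via RT-PCR, fluorescent labelling and capillary electrophoresis. Human HepG2 liver cells carried transiently transfected CIS reporter constructs reflecting endogenous factors.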

[18] = ATG_NRF2_ARE_CIS: Attagene CIS-FACTORIAL HepG2 Assay for human Nuclear Factor Erythroid 2 Related Factor 2 (NFR2) response to Antioxidant Response Elements (ARE) (AID 2282992); details: HepG2 Attagene ARE/NRF2 reporter, transcription factor activity; actives raise or lower the signal
Procedure, shortened: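 Endogenous transcription factor activity read out as reporter transcript levels (RT-PCR plus capillary electrophoresis, fluorescence) in transiently transfected HepG2 cells. Measured at 24 h after dosing; gain or loss of signal fitted versus DMSO.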

[19] = ATG_Oct_MLP_CIS: Attagene CIS-FACTORIAL HepG2 Assay for human Octamer-Binding Transcription Factor (Oct) (AID 2282993); details: HepG2 Attagene cis-factorial Oct reporter, mRNA; actives raise or lower the signal
Procedure, shortened: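 HepG2, transient MRTU transfection, cis promoter elements; 24 h dosing; RT-PCR/CE fluorescence read-out of reporter mRNA; fit both directions vs DMSO.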

[20] = target: Cellular tumor antigen p53 (Homo sapiens) (UniProt P04637); experiment: ATG_p53_CIS: Attagene CIS-FACTORIAL HepG2 Assay for human p53 Transcription Factor (AID 2282994); details: HepG2 p53 cis-element reporter, Attagene mRNA; actives raise or lower the signal
Cellular tumor antigen p53 (Homo sapiens), sequence (P04637 whole entry, looked up): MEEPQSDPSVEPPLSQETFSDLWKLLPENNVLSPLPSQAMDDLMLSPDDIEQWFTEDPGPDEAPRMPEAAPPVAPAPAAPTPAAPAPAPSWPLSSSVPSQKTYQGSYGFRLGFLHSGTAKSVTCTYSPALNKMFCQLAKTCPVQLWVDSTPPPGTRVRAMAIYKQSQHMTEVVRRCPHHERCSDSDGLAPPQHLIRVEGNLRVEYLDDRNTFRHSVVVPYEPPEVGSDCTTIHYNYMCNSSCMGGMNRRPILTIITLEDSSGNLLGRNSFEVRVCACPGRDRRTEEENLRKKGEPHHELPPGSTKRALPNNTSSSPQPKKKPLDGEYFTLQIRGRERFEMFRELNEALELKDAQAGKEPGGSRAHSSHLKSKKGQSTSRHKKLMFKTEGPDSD
Procedure, shortened: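 Endogenous p53 activity read in transiently transfected HepG2 from a cis-element-driven reporter transcript after 24 h exposure. RNA reverse-transcribed, PCR-amplified, fluorescently labelled and sized by capillary electrophoresis; gain or loss fitted against DMSO baseline.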

Measured: AC50

ClC1=C(Cl)[C@]2(Cl)[C@@H]3[C@@H](Cl)[C@H](Cl)C[C@@H]3[C@@]1(Cl)C2(Cl)Cl
inactive: all assays above

Cl/C=C\CCl
inactive: all assays above

CC=Cc1ccc2c(c1)OCO2
not listed: [1] | [3] | [4] | [7]
inactive: all other assays above

[N-]=[N+]=CC(=O)OC[C@H](N)C(=O)O
not listed: [2] | [3] | [6] | [13]
inactive: all other assays above

C=CC(=O)OCCO
active: [7] 70.9 µM | [8] 59.1 µM | [11] 116 µM | [12] 131 µM | [15] 164 µM | [17] 17.1 µM | [18] 47.6 µM | [19] 100 µM
not listed: [2]
inactive: all other assays above

ClCC(Cl)Cl
not listed: [5] | [6] | [13]
inactive: all other assays above

CC(C)(C)C(=O)CCl
active: [6] 157 µM | [7] 77.1 µM | [18] 21.6 µM
inactive: all other assays above

c1cc(OCC2CO2)ccc1Cc1ccc(OCC2CO2)cc1 (configuration not stated)
inactive: [1] | [3] | [8] | [9] | [10] | [13] | [15]
active: [4] 49.1 µM | [5] 45.8 µM | [6] 62.6 µM | [7] 42.6 µM | [11] 8.36 µM | [12] 19.8 µM | [16] 22.9 µM | [17] 54.7 µM | [18] 8.95 µM | [19] 25.3 µM | [20] 55.3 µM

O=C1C(Cl)=C(Cl)C(=O)C(Cl)=C1Cl
active: [17] 34.6 µM | [18] 48.7 µM
not listed: [4] | [6] | [14]
inactive: all other assays above

CC(O)CN(CC(C)O)CC(C)O (configuration not stated)
not listed: [5] | [11] | [13] | [17]
inactive: all other assays above

CC1CCC(=O)O1 (configuration not stated)
not listed: [2] | [4] | [6]
inactive: all other assays above

C=C(Cl)CCl
not listed: [1] | [7]
inactive: all other assays above

CCC1CCC(=O)O1 (configuration not stated)
not listed: [2] | [5] | [6] | [7] | [17] | [20]
inactive: all other assays above

O=C(O)C(Br)Br
active: [18] 1.86 µM
not listed: [2] | [5]
inactive: all other assays above

CCCCNP(N)(N)=S
not listed: [4] | [6] | [8] | [13]
inactive: all other assays above

COc1cc(OC)c(OC)cc1C=O
not listed: [7] | [14]
inactive: all other assays above

CC(=O)c1cc2c(cc1C)C(C)(C)C(C)CC2(C)C (configuration not stated)
active: [6] 116 µM | [7] 43.8 µM | [8] 166 µM | [12] 66.6 µM | [15] 25.4 µM | [16] 60.9 µM | [18] 26.7 µM | [19] 64.3 µM
not listed: [2] | [3] | [5]
inactive: all other assays above

C=C(Cl)Cl
not listed: [1] | [4] | [11] | [14] | [17]
inactive: all other assays above
